Shown are actives, neighbours in structure and some others; about 3.8% of the full set was active somewhere.
HepG2 viability = counter-screen for TGF-b inhibitors: cytotoxicity in HepG2 cells; actives 0.76% (n = 410,000); Potency, µM (doses to about 46.1 µM), most hits filed as cytotoxic; HepG2 CAGA-GFP viability, ATP luminescence, 18 h; AID 588856
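HepG2 CAGA-GFP cells (1000/well, DMEM with 1% FBS) received compound, then TGF-beta at 500 pg/mL final, and were incubated 18 hours at 37 degrees C. Viability was read by CellTiter-Glo luminescence. Media-only wells were set as complete cell-killing and DMSO as no toxicity.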
ATXN2 expr inh = ATXN2 expression inhibition. actives 0.72% (n = 360,000). AID 1745845. HEK-293 ATXN2-luciferase reporter, luminescence, 24 h. Potency, µM (doses to about 57 µM), hits mostly inhibitors; further: nearly all actives have a fitted effect of over 55% in size
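ATXN2-luciferase reporter cells (luciferase flanked by upstream and downstream ATXN2 gene portions) were treated 24 h at 37 °C with compounds at up to 57 uM. SteadyGlo luminescence gave expression; GF-AFC fluorescence gave viability.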
ATXN viability = reduces viability in counter-screen for ATXN expression inhibitors. S2 cells (HEK-293 line with an ATXN2-luciferase reporter) viability, CellTiter-Fluor protease fluorescence, 24 h. Potency, µM (series often up to 56.7 µM), actives largely listed as cytotoxic. actives 0.49% (n = 400,000); further: nearly all actives have a fitted effect of over 40% in size
HT1080-NT tox = kills 2HG-producing HT-1080-NT fibrosarcoma cells; HT-1080-NT fibrosarcoma viability, CellTiter-Glo ATP luminescence, 48 h; Potency, µM (top dose mostly 46.1 µM), actives largely listed as cytotoxic; actives 1.6% (n = 360,000);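 further: NT is the 2HG producing partner of a matched IDH1 knockdown line; nearly all actives have a fitted effect of over 55% in size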
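Toxicity toward the 2HG-producing NT line was scored as %Activity, normalised to DMSO and no-cell wells, from CellTiter-Glo luminescence after 48 hours' treatment.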
TGFb inhibitor = TGF-b pathway inhibition | HepG2 CAGA-GFP TGF-b/SMAD3 reporter, GFP fluorescence, 18 h; TGF-beta stimulated, 500 pg/mL final | Potency, µM (doses to about 46.1 µM), hits mostly inhibitors | actives 1.2% (n = 410,000); further: nearly all actives have a fitted effect of over 65% in size
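Cell-based qHTS in HEPG2 carrying a CAGA-GFP Smad reporter; compounds added before 500 pg/mL final TGF-beta, 18 h incubation at 37 degrees C, GFP fluorescence quantified per cell by imaging cytometry.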
HT1080 IDH1KD tx = toxicity to HT-1080 IDH1 knockdown cells (counter line). actives 2% (n = 360,000). Potency, µM (top dose mostly 46.1 µM), actives largely listed as cytotoxic. HT-1080 IDH1 knockdown viability, ATP luminescence, 48 h
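CellTiter-Glo luminescence after 48 h compound exposure at 37 degrees C of IDH1-knockdown HT-1080 cells in 5% FBS RPMI. %Activity scaled between DMSO wells and cell-free media wells, with curves fitted and assigned curve classes.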
A number is an active result; n = inactive; u = inconclusive; x = not tested or not shown; [ ] = another dose, or the depositor's remark. The call rests on the fitted dose curve; in most records, active means well fitted curve in the direction sought with a large enough effect; inconclusive means small, poorly fitted or top-dose-only effect, or another doubt; inactive means no such curve, though single readings can be large; an effect the other way counts as inactive or inconclusive.

SMILES	HepG2 viability	ATXN2 expr inh	ATXN viability	HT1080-NT tox	TGFb inhibitor	HT1080 IDH1KD tx
O=C(N[C@@H]1C/C=C\C[C@H](CC(=O)N(CCO)Cc2ccccc2)C(=O)NC[C@@H](c2ccccc2)OC1=O)OCC1c2ccccc2-c2ccccc21	n	n	u	u	7.9µM	u
CCN(CC)c1ccc(/C=C/c2cc(Cl)nc3ccccc23)cc1	n	x	x	x	n	x
Cc1cccc(NC(=O)Cn2c(=O)n(CCCCCC(=O)NCc3ccccc3)c(=O)c3sccc32)c1	n	u	22µM	x	u	x
COc1cccc(-c2ccc3c(N)c(C(=O)Nc4ccccc4C)sc3n2)c1	n	u	x	x	u	x
CCOc1ccc(Cc2cc([C@@H]3O[C@H](CO)[C@@H](O)[C@H](O)[C@@H]3O)ccc2Cl)cc1	x	n	x	x	x	x
CN1CCN(Cc2nc3ccccc3c(=O)n2Cc2nc(-c3cccc([N+](=O)[O-])c3)cs2)CC1	n	n[11.3 µM]	n	15µM	u	23µM
Cc1ccc(CCNC(=O)c2ccc3c(c2)N(Cc2ccc(F)cc2)CCS3)cc1	n	n	n	x	n	x
c1ccc(CNCCCn2cnc3c(OCc4ccccc4)ncnc32)cc1	n	n	n	n	n	n
COc1c(Cl)cc(Cl)cc1/C=N/NC(=O)c1nnn(-c2nonc2N)c1CN1CCC(C)CC1	n	n	n	n	n	n
COc1ccc(C2c3c(-c4ccccc4O)n[nH]c3C(=O)N2Cc2ccco2)cc1 (stereo not drawn)	n	n	u	u	u	u
C/C(=N\N=C(N)N)c1ccc(Cl)cc1Cl	n	u	n	13µM	u	21µM
CCOC(=O)N1CCc2c(sc(NCc3cccs3)c2C(=O)Nc2cc(OC)ccc2OC)C1	n	x	x	x	u	x
COc1ccc(CN2c3c(Br)cccc3C(=O)CS2(=O)=O)cc1	n	n	n	23µM	u	u
COc1c(Cl)cnn(-c2ccc(C)cc2)c1=O	n	n	n	n	n	n
Cc1[nH]n2c(=O)cc(-c3ccccc3Cl)nc2c1-c1ccccc1	n	n	n	x	u	x
O=C(Nc1cccc(S(=O)(=O)Nc2ccc(SC(F)F)cc2)c1)C1CCC1	n	n	n	15µM	n	n
Cc1onc(-c2ccccc2)c1C(=O)Nc1cc(C(F)(F)F)ccc1N1CCOCC1	n	n	n	u	n	2.9µM
CC(C)c1ccc(CNc2nc(NCC3CC3)nc3ccsc23)cc1	14.1µM	u	x	23.1µM	u	18.4µM
COc1cc(OC)nc(O[C@H](C(=O)O)C(OC)(c2ccccc2)c2ccccc2)n1	x	n	n	x	x	x
Nc1ccccc1/C=C/c1ccnc2ccccc12	n	x	x	x	n	x
Cc1ccc(C)c(N2CCN(C(=O)CN3C(=O)COc4ccc(S(=O)(=O)N5CCOCC5)cc43)CC2)c1	n	n	n	x	n	x
Cc1cc(/C=C2/SC(=S)N(c3cccc(Cl)c3)C2=O)c(C)n1-c1cccnc1	n	n	u	u	u	3.3µM
CCOc1ccc(S(=O)(=O)N(C)c2ccc(OCC(=O)Nc3nc4ccccc4s3)cc2)cc1	n	n	n	n	u	6.51µM
CC1CCCN(CCOCCOc2ccc(Br)cc2Cl)C1 (stereo not drawn)	n	n	n	u	n	u
COc1ccc(-n2nc(C(=O)Nc3ccc(Cl)cn3)c3c4ccccc4n(C)c3c2=O)cc1Cl	n	n	n	x	n	x
SMILES	HepG2 viability	ATXN2 expr inh	ATXN viability	HT1080-NT tox	TGFb inhibitor	HT1080 IDH1KD tx
O=C1C(=C(c2ccccc2)N2CCOCC2)Cc2ccccc21	8.9µM	x	u	15µM	3.2µM	4.6µM
COc1cccc(N2CCc3c(C)nc4ccc(Cl)cc4c32)c1	n	u	x	u	u	21µM
CCCS(=O)(=O)c1ncc(Cl)c(C(=O)N2CCN(c3ccc(OC)cc3)CC2)n1	4.5µM	x	x	x	4µM	x
O=C(Nc1ccccc1F)C(Cc1ccccc1)N1Cc2ccccc2C1=O (stereo not drawn)	n	x	x	x	n	x
N=c1c2c(-c3ccccc3)c(-c3ccccc3)n(Cc3ccco3)c2ncn1CCO	n	u	14µM	18µM	u	18µM
COCCCNC(=O)c1ccc(Cn2c(=O)c3cccn3c3cccnc32)cc1	n	x	x	x	n	x
COC(=O)[C@@H](NC(=O)N1CCC(C)CC1)C(C)C	0.45µM	n	n	n	n	n
O=C[C@H](O)[C@@H](O)[C@H](O)[C@H](O)CO	x	x	n	x	x	x
Cc1ccc(S(=O)(=O)Nc2ccc(O)c3ccccc23)c(C)c1	n	n	u	29µM	u	u
C/C(=N\Nc1ccccn1)c1ccc(N2CCOCC2)cc1	n	n	n	n	n	n
Cc1nc2ccccc2nc1/C=C/c1ccc(N(C)C)cc1	n	x	x	x	n	x
CCOCCOC(=O)c1[nH]c2c(c1C)C(=O)CC(c1ccc(N(C)C)cc1)C2 (stereo not drawn)	n	n	n	n	n	u
COc1ccc(/C=C/C(=O)Nc2ccc3nc4c(c(Nc5ccccc5OC)c3c2)CCCC4)cc1	n	x	x	x	7.1µM	x
C=CCN1C(=O)S/C(=C/c2ccc(Sc3nc4ccccc4[nH]3)o2)C1=O	n	u	u	n	20µM	u
O=C(NN=Cc1cc([N+](=O)[O-])ccc1O)c1cccc2ccccc12	n	u	x	u	u	6.51µM
N#Cc1c(O)c2c(-c3ccc(-c4ccccc4O)cc3)csc2[nH]c1=O	x	n	x	x	x	x
COc1ccc(C(=O)/C=C/c2cn(CC(O)CN3CCN(C)CC3)c3ccccc23)cc1OC (stereo not drawn)	n	n	x	16.4µM	u	14.6µM
COc1ccccc1CNc1nc(-c2ccco2)nn1C(=O)c1ccccc1[N+](=O)[O-]	n	n	n	x	n	x
CCCCc1ccc(NC(=S)NCc2ccc(OC)cc2)cc1	n	x	n	n	10µM	u
CC(=O)Nc1ccccc1-c1nc(CNC(=O)c2cccc(-n3cccn3)c2)c(C)o1	x	x	n	x	x	x
COc1cc(C(=O)N(Cc2cc3ccc(C)cc3nc2N(C)C)C2CC2)cc(OC)c1OC	x	x	n	x	x	x
CCNC(=O)c1cnc2sc(N3CCCCCC3)nn2c1=O	n	x	x	x	n	x
CCc1ccc(-n2c(SCc3ccccc3Cl)nc3[nH]ncc3c2=O)cc1	n	u	u	x	u	x
Nc1cc2c3c(cccc3c1)C(=O)N(CCN1CCCC1)C2=O	n	u	u	21µM	u	u
Cc1ccc2c(c1)c1c(n2CC(O)CNC2CCCCC2)CCCC1 (stereo not drawn)	n	u	u	21µM	u	16µM
Cc1ccc(N/N=C(\C#N)C(=O)c2ccsc2)cc1	n	x	n	u	u	u
CCN(CCCN(C)C)c1ccc(/C=C/c2ccnc3ccccc23)cc1	n	x	x	x	n	x
O=C(COc1cccc(C(F)(F)F)c1)Nc1ccccc1N1CCCCC1	n	n	n	n	n	n
Cc1cc(C)cc(Nc2cc(C(=O)NCCCN(Cc3ccccc3)C(C)C)c3ccccc3n2)c1	n	14µM	13µM	x	n	x
